About 83,000 compounds went through this panel and 20% of them were active in at least one assay; those are over-represented in the sample as a whole.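 Results are percent growth after 48 hours of single-concentration exposure. 100 means growth as in untreated cells, lower positive values show inhibition; negative values down to -100 show cell death.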 Values without a mark were called inactive. Calls of active or inactive are those of the source. The calls were made as follows: active = growth percent below 10; inactive = the rest.

Some test systems named below: SK-MEL-2 melanoma; EKVX NSCLC; SN12C renal; UO-31 renal; TK-10 renal; ACHN renal; CAKI-1 renal; A498 renal; CCRF-CEM leukemia; MOLT-4 leukemia; SR leukemia; RPMI-8226 leukemia; OVCAR-8 ovarian; OVCAR-5 ovarian; OVCAR-4 ovarian; SK-OV-3 ovarian; IGROV1 ovarian; OVCAR-3 ovarian; HS 578T breast; NCI/ADR-RES ovarian.
Common to all, as to assay: NCI-60 one-dose screen, 48 h (100 = growth as untreated, 0 = no growth, -100 = all killed)
Common to all, as to conditions: 10 µM unless noted

In the case of `COc1ccc(/C=C/C(=O)c2ccc(NC(=O)c3cc4cc5ccccc5nc4s3)cc2)cc1OC`, the growth was 103% with SK-MEL-2 melanoma; 94.6% with EKVX NSCLC; 98.1% in the experiment with SN12C renal; 88.5% in the experiment with UO-31 renal; 126% in the experiment with TK-10 renal; 102% with ACHN renal. For the same molecule, the growth is 98% in the experiment with CAKI-1 renal; 83.1% in the experiment on A498 renal; 104% with CCRF-CEM leukemia; 114% in the experiment with MOLT-4 leukemia; 98.6% in the experiment with SR leukemia; 99.4% with RPMI-8226 leukemia. Also, the growth is 111% in the experiment on OVCAR-8 ovarian; 96.8% in the experiment on OVCAR-5 ovarian; 97.1% in the experiment on OVCAR-4 ovarian; 106% with SK-OV-3 ovarian; 81.8% in the experiment with IGROV1 ovarian; 95.5% with OVCAR-3 ovarian. Besides, the values for the growth in the experiment with HS 578T breast and with NCI/ADR-RES ovarian were 107% and 105%, respectively.
Take `COC(=S)SCN(CSC(=S)OC)c1ccc(Cl)cc1`: the growth in the experiment with SK-MEL-2 melanoma was 106%; in the experiment on EKVX NSCLC, 70.3%; in the experiment on SN12C renal, 80.7%; in the experiment with UO-31 renal, 66.5%; with TK-10 renal, 109%; in the experiment with ACHN renal, 75.3%. For the same molecule, the growth with CAKI-1 renal was 62.8%; with A498 renal it was 86.8%; in the experiment on CCRF-CEM leukemia, 77.7%; in the experiment on MOLT-4 leukemia, 81.7%; with SR leukemia, 123%; in the experiment on RPMI-8226 leukemia, 73.1%. The growth in the experiment with OVCAR-8 ovarian is 91.3%; with OVCAR-5 ovarian, 97.1%; in the experiment with OVCAR-4 ovarian it was 87.6%; in the experiment with SK-OV-3 ovarian, 91.6%; in the experiment with IGROV1 ovarian, 95.4%; with OVCAR-3 ovarian, 104%. Further, the growth is 88.4% in the experiment on HS 578T breast and 79.1% in the experiment with NCI/ADR-RES ovarian.
Take `COc1ccc(-n2cc(-c3ccccc3)c3c(SCC(=O)N/N=C/c4ccc([N+](=O)[O-])cc4)ncnc32)cc1`: the growth is 98.1% with SK-MEL-2 melanoma; 97% in the experiment with EKVX NSCLC; 102% in the experiment on SN12C renal; 79.4% in the experiment with UO-31 renal; 108% with TK-10 renal; 105% with ACHN renal. In addition, the growth with CAKI-1 renal is 89.7%; in the experiment with A498 renal, 108%; with CCRF-CEM leukemia it was 104%; with MOLT-4 leukemia, 108%; in the experiment with SR leukemia, 108%; in the experiment with RPMI-8226 leukemia, 108%. Further, the growth is 103% with OVCAR-8 ovarian; 99.2% with OVCAR-5 ovarian; 102% in the experiment with OVCAR-4 ovarian; 109% with SK-OV-3 ovarian; 108% in the experiment with IGROV1 ovarian; 105% in the experiment on OVCAR-3 ovarian. In addition, the results for the growth with HS 578T breast and in the experiment with NCI/ADR-RES ovarian were 105% and 91.3%, respectively.
With `CCCCN(CCCC)Cc1c(C)[nH]c2cc(OC)ccc2c1=O`, the growth with SK-MEL-2 melanoma is 110%; with EKVX NSCLC, 104%; with SN12C renal, 104%; in the experiment with UO-31 renal, 81.2%; in the experiment with TK-10 renal, 104%; with ACHN renal, 110%. Further, the growth is 99.1% in the experiment on CAKI-1 renal; 95.8% with A498 renal; 95.8% in the experiment with CCRF-CEM leukemia; 90.9% with MOLT-4 leukemia; 92.8% in the experiment on SR leukemia; 99.7% with RPMI-8226 leukemia. Further, the growth in the experiment on OVCAR-8 ovarian is 91.9%; in the experiment on OVCAR-5 ovarian, 119%; in the experiment on OVCAR-4 ovarian, 106%; in the experiment on SK-OV-3 ovarian, 92.2%; in the experiment on IGROV1 ovarian, 113%; in the experiment with OVCAR-3 ovarian, 96.6%. For the same molecule, the growth was 103% in the experiment on HS 578T breast and 104% with NCI/ADR-RES ovarian.
Turning to `NC(=S)N/N=C/c1ccc(OCc2ccccc2)cc1`, the growth with SK-MEL-2 melanoma is 54.2%; in the experiment on EKVX NSCLC it was 74.8%; in the experiment on SN12C renal, 70.6%; in the experiment with UO-31 renal, 22.8%; in the experiment on TK-10 renal, 60.2%; in the experiment with ACHN renal it was 67%. Moreover, the growth with CAKI-1 renal was 68.2%; in the experiment on A498 renal it was 71.5%; in the experiment with CCRF-CEM leukemia it was 39.1%; with MOLT-4 leukemia it was 32.1%; in the experiment with SR leukemia it was 62.8%; in the experiment on RPMI-8226 leukemia, 1.94% (active). The growth in the experiment with OVCAR-8 ovarian was 78.2%; in the experiment with OVCAR-5 ovarian, 89.7%; with OVCAR-4 ovarian, 44.8%; with SK-OV-3 ovarian, 80%; in the experiment on IGROV1 ovarian it was 52.8%; in the experiment on OVCAR-3 ovarian it was 62.1%. Further, the growth with HS 578T breast was 81.2%; with NCI/ADR-RES ovarian, 83.7%.
Consider `CC1=C(C)C(=O)OC([C@](C)(O)[C@]2(O)CC[C@@]3(O)[C@@H]4C[C@H]5O[C@]56CC=CC(=O)[C@]6(C)[C@H]4CC[C@]23COC(=O)c2ccc(C)o2)C1` (stereo not given in full), for which the growth with SK-MEL-2 melanoma was -63% (active); in the experiment on EKVX NSCLC, -46.9% (active); in the experiment on SN12C renal, -61% (active); in the experiment on UO-31 renal it was -96.6% (active); with TK-10 renal, -89.8% (active); with ACHN renal it was -95.7% (active). For the same molecule, the growth is -87.2% (active) in the experiment with CAKI-1 renal; -78.3% (active) with A498 renal; 0.17% (active) in the experiment on CCRF-CEM leukemia; 4.89% (active) in the experiment on MOLT-4 leukemia; 2.88% (active) in the experiment with SR leukemia; -17.3% (active) with RPMI-8226 leukemia. Further, the growth in the experiment with OVCAR-8 ovarian is -13.8% (active); in the experiment with OVCAR-5 ovarian, -69.8% (active); in the experiment with OVCAR-4 ovarian, -32.9% (active); in the experiment on SK-OV-3 ovarian it was -51.7% (active); in the experiment with IGROV1 ovarian, -54.4% (active); with OVCAR-3 ovarian it was -96.2% (active). Moreover, the values for the growth with HS 578T breast and in the experiment with NCI/ADR-RES ovarian were 3.52% (active) and 14.5%, respectively.
In the case of `CCNS(=O)(=O)c1ncnc2nc[nH]c12`, the growth is 109% with SK-MEL-2 melanoma; 104% in the experiment on EKVX NSCLC; 112% in the experiment with SN12C renal; 85.8% with UO-31 renal; 122% with TK-10 renal; 119% with ACHN renal. Further, the growth with CAKI-1 renal was 94.9%; in the experiment with A498 renal it was 110%; in the experiment with CCRF-CEM leukemia, 91.1%; with MOLT-4 leukemia, 122%; with SR leukemia, 101%; in the experiment on RPMI-8226 leukemia it was 92%. Besides, the growth was 114% in the experiment on OVCAR-8 ovarian; 102% in the experiment with OVCAR-5 ovarian; 102% with OVCAR-4 ovarian; 108% in the experiment on SK-OV-3 ovarian; 96.9% with IGROV1 ovarian; 113% with OVCAR-3 ovarian. In addition, the figures for the growth with HS 578T breast and in the experiment on NCI/ADR-RES ovarian were 144% and 99.7%, respectively.
For `O=C1CCc2c(sc3[nH]c(=S)n(Cc4ccccc4)c(=O)c23)C1`, the growth in the experiment on SK-MEL-2 melanoma is -15.4% (active); in the experiment on EKVX NSCLC it was 13.9%; in the experiment with SN12C renal it was 7.15% (active); in the experiment with UO-31 renal it was -4.69% (active); in the experiment on TK-10 renal, 29.6%; with ACHN renal, 21.8%. The growth in the experiment with CAKI-1 renal is 24.1%; in the experiment with A498 renal, 57.6%; in the experiment on CCRF-CEM leukemia it was 4.68% (active); with MOLT-4 leukemia it was 28.8%; in the experiment on SR leukemia it was 15.5%; with RPMI-8226 leukemia, 3.36% (active). Also, the growth was 14.3% in the experiment with OVCAR-8 ovarian; 9.59% (active) with OVCAR-5 ovarian; 21.8% in the experiment with OVCAR-4 ovarian; 22.2% with SK-OV-3 ovarian; 34.2% in the experiment on IGROV1 ovarian; 9.16% (active) with OVCAR-3 ovarian. Moreover, the growth in the experiment on HS 578T breast is -3.81% (active); in the experiment with NCI/ADR-RES ovarian, 4.56% (active).

The record behind these values is PubChem BioAssay (NCI).
